# Screening results (PubChem)
# The list is not random: actives were taken first. Their share in the collection is about 1.4%.
# Yp Topo-I inh: Yersinia pestis topoisomerase I inhibitors, primary screen, biochemical, cleavage product accumulation, plate reader, single point; DNA topoisomerase I (Yersinia pestis CO92); Y. pestis Topo-I cleavage product accumulation; activity, % at 10 µM; 360,000 tested, 0.064% active; in the data active = activity above about 50%, passing the limit was not always enough
# Sa ugtP lethal: growth inhibition of ugtP-null S. aureus, primary screen, RN4220 ugtP deletion, OD600 | 16 h | growth inhibition, % (no concentration beside the values) | 330,000 tested, 0.54% active | AID 1259309, 2017; in the data active = growth inhibition above about 68%;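 note: plate controls were untreated wells for no effect and antibiotic for full effect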
# PfHsp40 rescue: rescue of yeast from PfHsp40 toxicity, primary screen, S. cerevisiae, ATP luminescence. S. cerevisiae expressing PfHsp40, growth rescue. growth rescue, % at 12.5 µM. 340,000 tested, 0.68% active. AID 504582, 2011; in the data active = growth rescue above about 28%, passing the limit was not always enough;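 note: yeast W303a lacking pdr1 and pdr3 grown in galactose medium; growth measured after three days at 30 °C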
# RN4220 kill: growth inhibition of S. aureus RN4220, primary screen, OD600; 16 h; inhibition, % (no concentration beside the values); 330,000 tested, 0.33% active; AID 1259311, 2017; in the data active = inhibition above about 85%;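 note: plate controls were untreated cells for no effect and reference antibiotic for full effect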
# PrP UTR inh: inhibition of PrP 5' UTR reporter expression; cell-based PrP 5' UTR mRNA reporter, plate reader; inhibition, % (test concentration not listed); 340,000 tested, 0.35% active; AID 488862, 2010; in the data active = inhibition above about 52%; note: 0 = median of the neutral control wells
# BJeLR lethal: MLPCN primary cell-based screen for lethality selective to Ras in HRASV12 cells. 300,000 tested, 0.17% active. AID 1554, 2009. inhibition, % (no concentration beside the values). BJeLR (HRASV12) viability, CellTiter-Glo ATP luminescence, 48 h; in the data active = inhibition above about 50%
# Active calls of the source: *; / = no result given.
SMILES,Yp Topo-I inh,Sa ugtP lethal,PfHsp40 rescue,RN4220 kill,PrP UTR inh,BJeLR lethal
COc1ccc(C(=O)/C(C#N)=N/Nc2ccc([N+](=O)[O-])cc2)cc1,1,/,1,/,27,32
CN(C)C(CO)c1nnc(C(CC(=O)O)NC(=O)C2CCNCC2)o1 (stereo not drawn),/,-5,/,-1,/,/
CCOC1OC(C(=O)NCc2ccccc2)=CC(C)C1CCCO (stereo not drawn),/,4,/,4,/,/
O=C(Nc1nc2ccccc2s1)c1ccc([N+](=O)[O-])o1,11,5,1,8,-13,7
Cc1nc(N)nc(N)c1/C=C/C(C)(C)c1ccc(Cl)cc1,12,100*,151*,99*,50,69*
CC1CN(c2nc3ccccc3cc2-c2ccccc2)CC(C)O1 (stereo not drawn),30,91*,3,-7,-26,-5
Cn1c(O)c(C=Nc2ccc(N3CCOCC3)cc2)c(=O)n(C)c1=S,1,-7,68*,4,-19,-1
C#CCOCCOCCOCCNc1nc(N2CCOCC2)nc(N2CCN(C(=O)C(CCCN=C(N)N)n3cc(C(N)C(C)CC)nn3)CC2)n1 (stereo not drawn),/,-2,/,3,/,/
CNc1ccc(Br)cc(C(=O)/C=C/c2ccc(OC)cc2OC)c1=O,0,98*,0,-7,-9,5
Nc1nc(Nc2cccc3ccccc23)nc(C2CCCC2=O)n1 (stereo not drawn),/,/,/,/,/,-5
COc1ccc2c(COC(=O)c3cccc(S(=O)(=O)NCC(C)C)c3)cc(=O)oc2c1,19,-9,0,13,-28,-9
c1ccc(-c2c(-c3ccccc3)n(Cc3ccco3)c3ncnc(NCCCn4ccnc4)c23)cc1,26,30,148*,18,6,-7
COc1cc(/C=C/c2nc(-c3ccccc3O)n[nH]2)cc(OC)c1OC,-5,-11,42*,1,-61,1
Oc1ccc(-c2cccc(-c3ccc(O)cc3)n2)cc1,6,99*,0,98*,-35,8
NC(=NOS(=O)(=O)c1ccccc1)c1ccncc1,/,-5,/,-1,/,/
CC(=O)c1ccccc1OCCOCCOCCOc1ccccc1C(C)=O,5,7,1,15,7,55*
O=C1CCCC=CCC(CC(=O)N(CCO)Cc2ccccc2)C(=O)NCC(c2ccccc2)O1 (stereo not drawn),/,1,/,4,/,/
Cc1ccc(-c2cc[n+](Cc3ccccc3)cc2)cc1,8,1,1,2,-21,/
Cc1cccc(C2C3C(=O)N(Cc4ccccc4)C(=O)C3[C@]3(Cc4ccccc4)C(=O)N(c4ccc(C(F)(F)F)cc4)C(=O)N23)c1 (stereo partly drawn),/,-18,/,2,/,/
CCn1c(=O)c(C(=O)Nn2c(C)nc3ccccc3c2=O)c(O)c2ccccc21,31,12,5,44,-9,-15
Cc1nnc(SCC2=C(C(=O)O)N3C(=O)C(NC(=O)Cn4ncc(Cl)c4C)C3SC2)s1 (stereo not drawn),5,99*,1,99*,-32,-6
C[C@H]1CC[C@@]2(C)[C@@H](CC[C@@H]3[C@@H]2CC[C@]2(C)[C@@H](O)CC[C@@H]32)C1,17,99*,1,94*,-8,-5
O=C1NCCCC1C(=O)NN=Cc1cc([N+](=O)[O-])ccc1O (stereo not drawn),/,87,/,90*,/,/
OCCC1CC(O)C(O)[C@]2(CCc3ccccc3CO2)O1 (stereo partly drawn),/,-1,/,5,/,/
O=C(O)C/C(=C\c1ccc(Cl)cc1)c1nc2ccccc2o1,3,-13,135*,18,-19,2
Cc1ccc(NS(=O)(=O)c2ccc(N3CCN(c4ccc(O)cc4)CC3)c([N+](=O)[O-])c2)c(C)c1,-7,-15,70*,1,0,-7
CCC(C)Cc1cn(C(CCCCN)C(=O)NCCCCCCCCCCC(=O)N2CCNCC2)nn1 (stereo not drawn),/,1,/,3,/,/
O=[N+]([O-])c1ccc(C2=NN(CCO)C(=Nc3ccc(OC(F)(F)F)cc3)SC2)cc1,-13,-24,53*,5,-7,-3
